Experimental data published in PubChem BioAssay AID1159580 (chemical genetic matrix, 2015).
The campaign covered roughly 5,500 compounds. About 2,000 (36%) were called active. Not shown: some 18% with an inconclusive outcome. Rule as the data show it: active = normalized growth mostly below about 0.91 (no sharp cut-off); inconclusive = no clear call, values can overlap the other calls; inactive = mostly above about 0.92. The list shows a part of the results.

Experiment: chemical genetic growth profiling, strain panel (AID 1159580);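 also: tested at 20 µM; growth read once vehicle control cultures reached saturation at 30 °C; 1 = growth at the plate median or of vehicle wells; lower values mean less growth of the strain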
Conditions: S. cerevisiae deletion strains, growth OD
[1] = locus YAL040C, strain CLN3, hits give low values
[2] = locus YCL061C, strain MRC1 (second series), hits give low values
[3] = locus YDR363W, strain ESC2, hits give low values
[4] = locus YER002W, strain NOP16, hits give low values
[5] = locus YMR263W, strain SAP30, hits give low values
[6] = locus YNL175C, strain NOP13, hits give low values
[7] = locus YNL197C, strain WHI3, hits give low values
[8] = locus YNL224C, strain SQS1, hits give low values
[9] = locus YOR083W, strain WHI5 (second series), hits give low values
[10] = locus YPL055C, strain LGE1, hits give low values
[11] = locus YPL241C, strain CIN2, hits give low values

Measured: normalized growth

S=C=Nc1cccc(C2(N3CCCCC3)CCCCC2)c1
inactive: locus YAL013W, strain DEP1, hits give low values 0.993 | [1] 0.998 | [2] 0.998 | [3] 0.993 | [4] 1.01 | locus YJR075W, strain HOC1, hits give low values 0.984 | [5] 1 | locus YMR307W, strain GAS1, hits give low values 1 | locus YNL153C, strain GIM3, hits give low values 0.968 | [6] 0.994 | [7] 1.08 | [8] 1.04 | [9] 1 | [10] 0.939 | [11] 1

CC1(C)CCC(NC(=O)[C@@H](N)CCC(=O)O)CC1
inactive: [1] 1.02 | [2] 0.999 | [3] 1.02 | [4] 0.995 | locus YGR078C, strain PAC10, hits give low values 1.02 | [5] 0.999 | [6] 1.01 | [7] 0.998 | [8] 0.999 | locus YNL322C, strain KRE1, hits give low values 1.01 | [9] 1 | [10] 1.02 | [11] 0.996
